{
  "source": "ChEMBL document CHEMBL1157539",
  "about": "“Thousands of chemical starting points for antimalarial lead identification” (Nature, 2010)",
  "data": [
    {"test_system": "Plasmodium falciparum", "experiment": "GSK_TCMDC: Inhibition of Plasmodium falciparum Dd2 in whole red blood cells, using parasite LDH activity as an index of growth. Test compounds present at 2uM", "format": "functional", "units": {"Inhibition": "%"}, "values": [
      {"smiles": "O=C(Nc1ccccc1F)N(CCCn1ccnc1)Cc1csc(-c2ccc(CNCc3ccccc3)cc2)n1.O=C(O)C(F)(F)F", "Inhibition": 26},
      {"smiles": "CCCc1cc(Cc2cnc(N)nc2N)cc(CCC)c1OC.Cl", "Inhibition": 1},
      {"smiles": "Cc1cc(O)c2c3c1C(=O)C=C1C3c3c(c(O)cc(O)c3C(=O)C1(C)C)C2=O", "note": "(centres undefined)", "Inhibition": 46},
      {"smiles": "CS(=O)(=O)CCN(CCS(C)(=O)=O)Cc1ccc(-c2ccc3ncnc(Nc4ccc(OCc5cccc(F)c5)c(Cl)c4)c3c2)o1.Cc1ccc(S(=O)(=O)O)cc1", "Inhibition": 27},
      {"smiles": "Cc1cnc(NCC2CCCCC2)nc1N[C@@H](CC(C)C)C(=O)Nc1ccccc1.O=C(O)C(F)(F)F", "Inhibition": 55},
      {"smiles": "COc1ccc(CCNc2ccnc3cc(Cl)ccc23)cc1OC.Cl", "Inhibition": 92},
      {"smiles": "COc1ccc2c(NCCc3ccccc3)cc(-c3ccccc3)nc2c1.Cl", "Inhibition": 1},
      {"smiles": "Br.CCCN(CCCCCCNCCc1ccc(Cl)cc1)CCc1ccc(O)c(O)c1", "Inhibition": 11},
      {"smiles": "O=C(C=Cc1ccc(Cl)c(Cl)c1)NCCCCCN1CCC(CCNS(=O)(=O)c2ccc(F)cc2)CC1", "Inhibition": 0},
      {"smiles": "OC(CNc1ccnc(Nc2cccc(Cl)c2)n1)c1cccc(F)c1", "note": "(centres undefined)", "Inhibition": 29},
      {"smiles": "CCOC(=O)NC1=NC(C)(C)N(OCc2cccc3c2ccc2ccccc23)C(NC(=O)OCC)=N1", "Inhibition": 3},
      {"smiles": "CN1CCC(NCc2cccc(-c3ccc(S(=O)(=O)NCc4ccccc4)cc3)c2)CC1.O=C(O)C(F)(F)F", "Inhibition": 93},
      {"smiles": "O=C(NCC1CC1)C1CCN(C(c2ccccc2)c2cc(F)cc(F)c2)CC1", "note": "(centres undefined)", "Inhibition": 95},
      {"smiles": "Cc1cc(NCCc2ccccc2)nc(N/C(=N/CC(=O)OC(C)(C)C)Nc2ccc(C(F)(F)F)cc2)n1.I", "Inhibition": 97}
    ]},
    {"test_system": "HepG2", "experiment": "GSK_TCMDC: Percent inhibition of human HepG2 cell line. Test compounds present at 10uM.", "format": "functional", "units": {"Inhibition": "%"}, "values": [
      {"smiles": "O=C(O)C(F)(F)F.O=C1CCCN1CCCNCc1cccc(-c2ccc(-c3nc4cc(C(F)(F)F)ccc4[nH]3)s2)c1", "Inhibition": 19},
      {"smiles": "COc1ccc2nccc([C@@H](O)CN3CCC(NCc4cc5c(Cl)cccc5[nH]4)CC3)c2c1.O=C(O)C(=O)O", "Inhibition": 40},
      {"smiles": "CCOc1c(OC)ccc2c1CCN(CCN1CCC(CNC(=O)c3ccc(-c4ccc(C#N)cc4)cc3)CC1)C2", "Inhibition": 45},
      {"smiles": "Cc1cccn2c(=O)c3cc(C(=O)NC(C)c4ccccc4)c(=N)n(CCc4ccccc4)c3nc12", "note": "(centres undefined)", "Inhibition": 5},
      {"smiles": "N#Cc1ccc(N(CCOc2ccc(Cl)c(F)c2)Cc2ccccc2C(F)(F)F)cc1C(F)(F)F", "Inhibition": 17},
      {"smiles": "COc1ccc(Oc2ccc(-c3c(O)cc(C)nc3C)cc2)cc1", "Inhibition": 0},
      {"smiles": "CCC[C@@H]([C@@H](CC1CCCCC1)C(=O)N[C@H](C(=O)Nc1nccs1)[C@@H](C)OCc1ccccc1)N(O)C=O", "Inhibition": 51},
      {"smiles": "COc1cc2[nH]c(-c3ccc(O)cc3)c(C)c(=O)c2c(OC)c1OC", "Inhibition": 1},
      {"smiles": "COc1ccc2nccc([C@@H](O)CN3CCC(NC(=O)C(c4cc5ccccc5s4)N4CC(C)OC(C)C4)CC3)c2c1", "note": "(some centres undefined)", "Inhibition": 12},
      {"smiles": "CN(C)CCCOc1cccc(CCNCc2cccc(Oc3ccc(Cl)cc3)c2)c1.O=C(O)C(F)(F)F", "Inhibition": 72},
      {"smiles": "O=C(Nc1cc(F)cc(F)c1)NC1CCN(CCCCCNC(=O)C2CC2c2ccc(Cl)c(Cl)c2)CC1", "note": "(centres undefined)", "Inhibition": 49},
      {"smiles": "COc1ccc(Nc2ncc3c(-c4ccc(NC(=O)c5cccc(C(F)(F)F)c5)cc4)c[nH]c3n2)cc1OC", "Inhibition": 26},
      {"smiles": "Cc1cccc(NC(=O)Nc2ccc(I)c(OCCN(C)C)c2)c1C", "Inhibition": 13},
      {"smiles": "O=C(NCCCCN1CCC(c2ccc3c(c2OCCN2CCCC2=O)CCCC3)CC1)c1ccc(-c2ccc(C(F)(F)F)cc2)cc1", "Inhibition": 56},
      {"smiles": "CC(C)c1cn2c3c(cc(C(=O)N[C@@H](Cc4ccccc4)[C@H](O)CNC4CCCCC4)cc13)N(C)S(=O)(=O)CC2.O=CO", "Inhibition": 9},
      {"smiles": "CC1(CCc2ccccc2)N=C(N)N(Cc2ccccc2)C(=O)C1c1ccc(Cl)c(Cl)c1.O=C(O)C(F)(F)F", "note": "(centres undefined)", "Inhibition": 100},
      {"smiles": "CN1CCN(CC(=O)Nc2ccc(-c3ccc(-c4nc5cc(C(F)(F)F)ccc5[nH]4)s3)cc2)CC1", "Inhibition": 84},
      {"smiles": "COc1cc2nc(NCC3CCCO3)n3nc(-c4ccccc4)nc3c2cc1OC", "note": "(centres undefined)", "Inhibition": 0},
      {"smiles": "CC(C)C[C@H](Nc1ccnc(NCC2CCCCC2)n1)C(=O)Nc1ccccc1.O=C(O)C(F)(F)F", "Inhibition": 6},
      {"smiles": "CN1CCN(CC(=O)Nc2ccc(-c3ccc(-c4nc5cc(C(F)(F)F)ccc5[nH]4)cc3)cc2)CC1", "Inhibition": 43},
      {"smiles": "CCCCc1ccccc1NS(=O)(=O)c1ccc(OC)c(N2CCNCC2)c1.Cl", "Inhibition": 6},
      {"smiles": "O=C(Nc1cccc(Cl)c1Cl)N[C@H]1CCN(CCCCCNC(=O)C2CC2c2ccc(Cl)c(Cl)c2)C1", "note": "(some centres undefined)", "Inhibition": 40},
      {"smiles": "Cc1cccc2nc(-c3cccc(-c4cccc(NC(=O)CCc5c[nH]cn5)c4)c3)[nH]c12", "Inhibition": 16},
      {"smiles": "CCCCCCCCc1c(C)nc(C)c(C#N)c1O", "Inhibition": 0},
      {"smiles": "Cc1nnc(N2C(=N)SC(=Cc3ccc(-c4ccc(OC(F)(F)F)cc4)o3)C2=O)s1", "Inhibition": 37},
      {"smiles": "COc1cccc(NC(=O)NCCNc2ccnc(Nc3ccc(F)cc3)n2)c1", "Inhibition": 18},
      {"smiles": "O=C(Nc1ccccc1F)N(CCCn1ccnc1)Cc1csc(-c2ccc(CNCc3ccccc3)cc2)n1.O=C(O)C(F)(F)F", "Inhibition": 24},
      {"smiles": "CCCc1cc(Cc2cnc(N)nc2N)cc(CCC)c1OC.Cl", "Inhibition": 18},
      {"smiles": "Cc1cc(O)c2c3c1C(=O)C=C1C3c3c(c(O)cc(O)c3C(=O)C1(C)C)C2=O", "note": "(centres undefined)", "Inhibition": 45},
      {"smiles": "CS(=O)(=O)CCN(CCS(C)(=O)=O)Cc1ccc(-c2ccc3ncnc(Nc4ccc(OCc5cccc(F)c5)c(Cl)c4)c3c2)o1.Cc1ccc(S(=O)(=O)O)cc1", "Inhibition": 0},
      {"smiles": "Cc1cnc(NCC2CCCCC2)nc1N[C@@H](CC(C)C)C(=O)Nc1ccccc1.O=C(O)C(F)(F)F", "Inhibition": 12},
      {"smiles": "COc1ccc(CCNc2ccnc3cc(Cl)ccc23)cc1OC.Cl", "Inhibition": 4},
      {"smiles": "COc1ccc2c(NCCc3ccccc3)cc(-c3ccccc3)nc2c1.Cl", "Inhibition": 13},
      {"smiles": "Br.CCCN(CCCCCCNCCc1ccc(Cl)cc1)CCc1ccc(O)c(O)c1", "Inhibition": 26},
      {"smiles": "O=C(C=Cc1ccc(Cl)c(Cl)c1)NCCCCCN1CCC(CCNS(=O)(=O)c2ccc(F)cc2)CC1", "Inhibition": 36},
      {"smiles": "OC(CNc1ccnc(Nc2cccc(Cl)c2)n1)c1cccc(F)c1", "note": "(centres undefined)", "Inhibition": 16},
      {"smiles": "CCOC(=O)NC1=NC(C)(C)N(OCc2cccc3c2ccc2ccccc23)C(NC(=O)OCC)=N1", "Inhibition": 3},
      {"smiles": "CN1CCC(NCc2cccc(-c3ccc(S(=O)(=O)NCc4ccccc4)cc3)c2)CC1.O=C(O)C(F)(F)F", "Inhibition": 61},
      {"smiles": "O=C(NCC1CC1)C1CCN(C(c2ccccc2)c2cc(F)cc(F)c2)CC1", "note": "(centres undefined)", "Inhibition": 0},
      {"smiles": "Cc1cc(NCCc2ccccc2)nc(N/C(=N/CC(=O)OC(C)(C)C)Nc2ccc(C(F)(F)F)cc2)n1.I", "Inhibition": 23}
    ]}
  ]
}
